Most compounds without a hit are left out; they make up all but 5.9% or so of the library.
RORgamma inh: ROR gamma (mouse) transcription inhibition; 5.4% of 310,000 active; Potency, µM (series often up to 53.6 µM), for the others: at the top dose activity change, negative = inhibition, usual class: inhibitors; P51450; Drosophila S2 Gal4-RORgamma UAS-luciferase reporter, 20 h; AID 2551; further: on the % scale 0 is the no-effect control and ±100 the full control effect; nearly all actives have a fitted effect of over 60% in size
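Drosophila S2 cells stably expressing Gal4-DBD/mouse RORγ fusion under metallothionein promoter plus UAS-luciferase; compound 1 h, then 700 uM CuSO4 induction for 20 h at ambient temperature; inhibition read as reduced luminescence.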
VP16 counter: counter-screen for ROR gamma inhibitors: Gal4-VP16 reporter | Drosophila S2 Gal4-VP16 UAS-luciferase, luminescence, 20 h | Potency, µM (series often up to 53.6 µM), without a hit: at the top dose activity, negative = inhibition, hits mostly inhibitors | 3.5% of 310,000 active | AID 2546;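 further: Gal4-VP16 expression switched on by copper sulfate through the metallothionein promoter; on the % scale 0 is the no-effect control and ±100 the full control effect; nearly all actives have a fitted effect of over 50% in size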
GLP-1R inv ag: acts as inverse agonist at human GLP-1 receptor; HEK293 GLP-1R CRE-luciferase, luminescence, 24 h; GLP-1R form is constitutively active; Potency, µM (titrated, usually from 38.3 µM), for the others: top-dose activity change, negative = inhibition, actives largely listed as inhibitors; 1.6% of 410,000 active; AID 624417; further: on the % scale 0 is the no-effect control and ±100 the full control effect; nearly all actives have a fitted effect of over 55% in size
Target sequence (P43220 whole entry, looked up): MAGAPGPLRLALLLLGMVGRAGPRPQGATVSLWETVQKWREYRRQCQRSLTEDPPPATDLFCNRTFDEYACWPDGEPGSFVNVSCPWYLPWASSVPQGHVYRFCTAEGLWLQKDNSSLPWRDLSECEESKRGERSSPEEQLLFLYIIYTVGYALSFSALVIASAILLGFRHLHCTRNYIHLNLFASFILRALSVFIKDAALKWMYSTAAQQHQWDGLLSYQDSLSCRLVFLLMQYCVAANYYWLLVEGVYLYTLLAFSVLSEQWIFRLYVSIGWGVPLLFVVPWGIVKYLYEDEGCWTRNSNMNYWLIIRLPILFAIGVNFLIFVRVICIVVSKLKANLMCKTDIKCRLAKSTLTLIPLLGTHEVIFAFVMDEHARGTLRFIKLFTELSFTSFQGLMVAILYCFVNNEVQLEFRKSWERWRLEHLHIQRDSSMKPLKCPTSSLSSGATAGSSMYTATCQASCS
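Stable HEK293 clone (constitutively active GLP-1R + cAMP-response luciferase); 200 cells/uL plated, 12 h pre-culture, compound 24 hr, 37 deg C/5% CO2; detection reagent 12 min RT; luminescence.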
HEK293 tox: cytotoxicity in counter-screen for GLP-1R inverse agonists; HEK293 cAMP-luciferase reporter cells, luminescence, 24 h; AID 624418; Potency, µM (series often up to 38.3 µM), for the others: at the top dose activity change, negative = inhibition, most hits filed as inhibitors; 0.13% of 410,000 active;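 further: loss of luciferase light is scored as toxicity; on the % scale 0 is the no-effect control and ±100 the full control effect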
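Quantitative HTS format, 1536 wells, 200 cells/uL seeded. Compounds: 23 nL, 24 h, 37 °C. Detection: luciferase reagent, luminescence at 12 min RT; decreased signal taken as cytotoxic.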
GLP-1R agonist: GLP-1 receptor (human) agonism; P43220; HEK293 GLP-1R CRE-luciferase, luminescence, 4-6 h; cells express a hypersensitive GLP-1R form; Potency, µM (doses to about 45.6 µM), for inactives: at the top dose activation, hits mostly activators; 0.007% of 380,000 active; further: % of control where 0% means no effect
* = called active by the depositor; ? = inconclusive; · = no result shown; [ ] = another dose, or the depositor's remark. The call rests on the fitted dose curve; in most records, active means well fitted curve in the direction sought with a large enough effect; inconclusive means small, poorly fitted or top-dose-only effect, or another doubt; inactive means no such curve, though single readings can be large; an effect the other way counts as inactive or inconclusive. Potency means the concentration at half of the fitted maximal effect.

SMILES | RORgamma inh | VP16 counter | GLP-1R inv ag | HEK293 tox | GLP-1R agonist
Fc1ccc(Nc2nc(-c3ccoc3)nc3ccccc23)cc1 | ? | -4% | · | · | ·
COc1ccccc1NC(=S)N(Cc1ccccc1)Cc1ccccn1 | 11µM* | ? | ? | ? | 14%
C=C(C)OC(C)=O | -19% | 9% | · | · | ·
COCCn1c(-c2ccc(OC)cc2)nc2ccccc21 | -21% | 14% | 1% | -11% | -5%
CCOC(=O)C1(CCOc2ccccc2)CCN(Cc2cccc(-n3cccn3)c2)CC1 | 40% | -14% | 5µM* | -12% | -4%
COc1ccc(-c2cc(C)no2)cc1S(=O)(=O)N1CCN(c2ccccn2)CC1 | 41% | -2% | -7% | -8% | 7%
CCN(CC)CCCC(C)n1c(-c2ccccc2)nc2c(NC3CCCCC3)nc(C)nc21 (configuration not stated) | -28% | -7% | · | · | ·
CN1CCCC(CN2c3ccccc3Sc3ccccc32)C1 (configuration not stated) | 14% | -6% | 10µM* | -20% | 7%
C=CCc1cc(C(=O)N2CCCCC2)ccc1O | -4%[0.365 µM] | · | ? | -18% | -18%
Cc1ccc(C2=NN(C(=O)c3ccco3)C(O)(C(F)(F)F)C2)cc1 (configuration not stated) | ? | ? | -29% | -14% | 22%
CCOC(=O)c1c(S(=O)(=O)N2CCCC(C(=O)Nc3ccc(OCC)cc3)C2)c(C)n(C)c1C (configuration not stated) | · | · | -3% | 9% | ·
COc1ccc(C(=O)N2CCC3(CCCN(C)C3)CC2)cc1 | -22% | -5% | · | · | ·
CCc1sc(C(=O)Nc2cccc(C(C)=O)c2)cc1C | 7.9µM* | ? | ? | -8% | 14%
Cc1ccc(S(=O)(=O)N(C)c2nc3ccccc3[nH]c2=S)cc1 | 4.5µM* | -10% | 36% | 3% | 2%
CSc1ccc(-c2nc3cccc(C)n3c2Nc2ccc(Cl)cc2)cc1 | · | · | ? | 2% | ·
CCNC(=S)NNC(=O)c1cc(C2CC2)nc2ccccc12 | 0.71µM* | ? | 2% | 1% | 23%
COc1cc2c(cc1OC)C(c1ccc(-c3ccccc3Cl)o1)=NCC2 | 11µM* | 11µM* | ? | 1% | -31%
CCC(=O)NNc1nc2c(C)cccc2s1 | 11µM* | ? | -17% | 3% | -2%
CCC/C=C/C1C(=O)C2OC2C2(OCC(CC)(CC)CO2)C1CO (configuration not stated) | ? | -27%[10 µM] | · | · | ·
Fc1ccc(NC(=S)NCCc2ccccn2)cc1 | 10µM* | ? | -1% | -4% | 8%
O=C(NC1CCCCC1)C(=S)NCCc1ccccc1 | 20% | 2% | ? | 1% | 0%
NCCC[C@@H](CC(=O)N[C@@H]1CCCC[C@H]1C(=O)N[C@H](CC(=O)N[C@@H](CCC(=O)O)CC(=O)O)Cc1c[nH]c2ccccc12)NC(=O)C[C@H](Cc1c[nH]c2ccccc12)NC(=O)[C@@H]1CCCC[C@H]1N | 0% | 1% | · | · | ·
CC(=O)Nc1ccc(NC2=C(Cl)C(=O)c3ccccc3C2=O)cc1 | ? | -8% | 4% | ? | 6%
CCCNC(=O)Nc1nc2ccccc2s1 | -35% | -4% | ? | -13% | -1%
Oc1cccc2ccc[n+](CC(O)Cn3c4ccccc4c4ccccc43)c12 (configuration not stated) | -73% | 22µM* | ? | ? | -2%
SMILES | RORgamma inh | VP16 counter | GLP-1R inv ag | HEK293 tox | GLP-1R agonist
CCCn1c(-c2ccc(F)cc2)nc2c(NCCCN3CCOCC3)nc(C)nc21 | -37% | -1% | · | · | ·
O=C(CCc1ccccc1)NC(=S)Nc1cccc(C(=O)O)c1 | -33% | -20% | -17% | 1% | -4%
COc1ccc(/C(O)=C(\C#N)c2nc3ccccc3n2C)cc1OC | 7.1µM* | 18µM* | 0% | -13% | 13%
CCOC(=O)CSCc1nc(-c2ccc(Cl)cc2)oc1C | 10µM* | ? | -21% | 1% | 4%
Cc1cccc(/C=N/Nc2nncc3ccccc23)c1 | 2.5µM* | 20µM* | ? | 7% | 2%
COc1ccc2c(c1)O[C@@H](c1ccc3c(c1)OCO3)[C@H](OC(=O)N[C@H]1CCCc3ccccc31)C2=O | -1% | 5% | · | · | ·
CCCn1c(C2CCCN2c2nc(-c3ccc(C)cc3)cs2)nc2ccccc21 (configuration not stated) | 3.5µM* | ? | ? | ? | 3%
C(=N\Nc1ccccn1)/c1ccc2c(c1)OCCO2 | 13µM* | ? | ? | 9% | 1%
Cc1ccc(C(=O)NCc2ccco2)cc1Br | 24% | 7% | -20% | 10% | -2%
CC(C)CN(CC(C)C)C(=S)NC1CCCCC1 | 2.8µM* | 7.1µM* | ? | 10µM* | 2%
Cc1cccc(NC(=O)CN2C(=O)N/C(=C/c3ccc(C)o3)C2=O)c1 | ? | 18µM* | 12% | -10% | -17%
S=C(NCC1CCCO1)NC1CCCC1 (configuration not stated) | 13µM* | -22% | 16% | -1% | 5%
Clc1ccc(Sc2cc(Cl)c(Cl)cc2Cl)cc1 | -12% | -1% | · | · | ·
CC1=NN(C(=O)c2ccco2)C(O)(c2ccccc2)C1 (configuration not stated) | 1.8µM* | 6.3µM* | -4% | -23% | 15%
C/C(=N\NC(=O)c1cc(Br)ccc1O)c1cccc(NC(=O)c2ccccc2F)c1 | 11µM* | 1% | -7% | -4% | 5%
Cc1cccc(NC2=C(NC(=O)c3ccccc3)C(=O)c3ccccc3C2=O)c1 | ? | ? | ? | ? | -16%
CCOC(=O)c1c[nH]c2cc(OCC(C)C)c(OCC(C)C)cc2c1=O | 0% | -19% | · | · | -1%
COc1ccc(NC(=O)c2cccc(N3CCCS3(=O)=O)c2)cc1OC | · | · | 18% | 15% | ·
O=C(Nc1cccc(C(=O)N2CCCCC2)c1)c1nsc2ccccc12 | · | · | -7% | 0% | ·
O=C(CSc1nnc(NC(=O)c2ccc3c(c2)OCO3)s1)NCc1ccco1 | 13µM* | ? | 1%[0.307 µM] | 6%[0.307 µM] | -39%
CN(CCO)c1cc(Sc2nc3ccccc3s2)c2nonc2c1[N+](=O)[O-] | 11µM* | 13µM* | ? | ? | -16%
CC1=NNC(=O)/C1=C\c1cn(-c2ccccc2)nc1-c1ccc(F)cc1 | 4.5µM* | 5µM* | ? | ? | -27%
O=S(=O)(Nc1cccc(-c2ccc(N3CCCC3)nn2)c1)c1ccccc1C(F)(F)F | · | · | -8% | 0% | ·
CCCCC(=O)N(C)c1c(CC)nc2c(OCc3ccc(C(F)(F)F)cc3)cccn12 | · | · | 11µM* | -12% | -4%
CCOc1ccc(-n2c(-c3ccccc3)c[n+]3c2CCCCC3)cc1 | ? | 3.5µM* | ? | 2% | -5%
Cc1cc(C)cc(NC(=O)C2CCCN(C(=O)c3cnn(-c4ccccc4)c3-n3cccc3)C2)c1 (configuration not stated) | · | · | 10µM* | -21% | ·
CC(=O)Nc1nonc1-c1nnc(SCC(=O)Nc2cc(C)cc(C)c2)n1C | · | · | 28% | -6% | ·
